Screening results: PubChem BioAssay, Sanford-Burnham Center for Chemical Genomics
Compounds with a hit are over-represented: about 6.3% of the library has one in this group of screens.
tim10-1 inh: tim10-1 yeast growth inhibition | S. cerevisiae tim10-1 ts strain growth, BacTiter-Glo, 24 h | inhibition, % at 20 µM | 2.2% of 330,000 active;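 active = inhibition of at least 40%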;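 note: mutant grown at 25 °C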
MPTP inh: blocks calcium-induced mitochondrial swelling; isolated mouse mitochondria, Ca2+ swelling absorbance, 30 min; inhibition, % at 10 µM; 1.4% of 360,000 active; AID 602449;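 active = inhibition of 50% or more, scaled per plate between neutral and stimulator controls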
Mdm2 MdmX PPI: human Mdm2/MdmX binding inhibition; SaOS-2 split-luciferase Mdm2/MdmX complementation, luminescence; O15151+Q00987; 3% of 330,000 active; inhibition, % at 8 µM;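 active = inhibition of at least 50% at 8 µM in the primary screen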
Target sequence (O15151 whole entry, looked up): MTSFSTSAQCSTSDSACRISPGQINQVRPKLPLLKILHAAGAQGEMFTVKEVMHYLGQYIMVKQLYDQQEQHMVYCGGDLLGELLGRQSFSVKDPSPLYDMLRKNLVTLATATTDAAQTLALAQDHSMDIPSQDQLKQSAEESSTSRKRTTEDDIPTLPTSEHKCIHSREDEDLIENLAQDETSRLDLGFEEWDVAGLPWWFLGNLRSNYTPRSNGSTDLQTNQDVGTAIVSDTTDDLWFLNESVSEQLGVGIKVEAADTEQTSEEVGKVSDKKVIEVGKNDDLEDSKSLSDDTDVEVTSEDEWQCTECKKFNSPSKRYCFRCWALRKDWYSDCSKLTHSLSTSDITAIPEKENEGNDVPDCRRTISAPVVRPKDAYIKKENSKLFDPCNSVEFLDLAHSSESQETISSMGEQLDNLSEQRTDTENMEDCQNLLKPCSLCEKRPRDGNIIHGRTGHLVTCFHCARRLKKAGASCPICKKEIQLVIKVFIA
Target sequence (Q00987 whole entry, looked up): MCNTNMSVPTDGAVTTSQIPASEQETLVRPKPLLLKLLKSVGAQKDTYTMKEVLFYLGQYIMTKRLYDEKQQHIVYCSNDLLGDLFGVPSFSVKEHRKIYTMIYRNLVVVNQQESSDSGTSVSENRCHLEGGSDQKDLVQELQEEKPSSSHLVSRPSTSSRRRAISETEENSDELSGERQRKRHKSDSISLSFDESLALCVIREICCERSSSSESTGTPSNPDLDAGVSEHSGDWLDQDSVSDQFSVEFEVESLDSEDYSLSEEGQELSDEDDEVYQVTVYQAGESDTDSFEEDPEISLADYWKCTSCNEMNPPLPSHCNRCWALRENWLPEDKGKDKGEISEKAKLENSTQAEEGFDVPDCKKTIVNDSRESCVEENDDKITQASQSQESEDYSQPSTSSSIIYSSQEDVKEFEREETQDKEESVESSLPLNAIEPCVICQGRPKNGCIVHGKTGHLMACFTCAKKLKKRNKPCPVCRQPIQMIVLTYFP
tim23-1 inh: inhibits growth of tim23-1 mutant yeast; S. cerevisiae tim23-1 growth, BacTiter-Glo luminescence, 24 h; inhibition, % at 20 µM; 1.3% of 330,000 active; AID 463212;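 active = growth inhibition of the mutant yeast at or above 50%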;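 note: temperature-sensitive mutant grown at 25 °C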
TIM10 inh: inhibits growth of TIM10 yeast strain; S. cerevisiae TIM10 strain growth, BacTiter-Glo luminescence, 24 h; inhibition, % at 10 µM; 1.4% of 330,000 active; AID 463195;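 active = inhibition of 40% or more at the single tested concentration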;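 note: wild-type TIM10 isogenic control strain grown at permissive 25 °C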
Mdm2 MdmX conf: human Mdm2/MdmX binding inhibition, confirmed | shares compounds with Mdm2 MdmX PPI | luminescent assay | inhibition, % at 8 µM | 55% of 10,000 active | AID 489028; in the data active = inhibition above about 40%
Full FLuc ctr: counter-screen for Mdm2/MdmX inhibitors: full-length luciferase; shares compounds with Mdm2 MdmX PPI; SaOS-2 full-length luciferase counterscreen, luminescence; inhibition, % at 8 µM; 77% of 6,200 active; AID 504607;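 active = mean inhibition at 8 µM reaching about 37%, which flags the compound as non-specific, limit read from the data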;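 note: p53-null SaOS-2 cells with luciferase driven by a doxycycline-inducible promoter; compound on cells about two nights before reading with doxycycline added after day one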
Large screens that a line does not name were inactive (follow-up assays come after a bar, where shown).

Cc1ccc(S(=O)(=O)N2CCN(C(=O)c3cc(-c4cccs4)nn3-c3ccccc3)CC2)cc1	Mdm2 MdmX PPI 67 | Mdm2 MdmX conf 41 | Full FLuc ctr 88
O=C(CCN1C(=O)/C(=C/c2ccccc2F)SC1=S)N[C@@H](CO)Cc1ccccc1	Mdm2 MdmX PPI 80 | Mdm2 MdmX conf inactive | Full FLuc ctr 54
CCCCN1C(=O)/C(=C(/C#N)C(=O)N2CCCC2)c2ccccc21	none
O=C(CCN1C(=O)/C(=C/c2ccccc2Cl)SC1=S)N1CCCC1	Mdm2 MdmX PPI 62 | Mdm2 MdmX conf inactive
Cc1ccc(NC(=O)CC2S/C(=N/N=C/C=C/c3ccccc3)NC2=O)cc1Cl (centres undefined)	Mdm2 MdmX PPI 54.0 | Mdm2 MdmX conf inactive
CC1(C)OC2CC3C4CCC5=CC(=O)C=CC5(C)C4(F)C(O)CC3(C)C2(C(=O)CO)O1 (centres undefined)	none (no result: tim10-1 inh, Mdm2 MdmX PPI, tim23-1 inh, TIM10 inh)
CN(C)CCCNC(=O)C[C@H]1C[C@H](C(=O)N2CCOCC2)[C@@]2(CCC3CCCC3)c3[nH]c4cc(-c5ccco5)ccc4c3CCN2C1=O	Mdm2 MdmX PPI 94.9 | Mdm2 MdmX conf inactive
CC(C)(C)n1nnnc1C(c1ccccc1)N1CCN(c2c(Cl)cncc2Cl)CC1 (centres undefined)	none (no result: tim10-1 inh, Mdm2 MdmX PPI, tim23-1 inh, TIM10 inh)
O=C(Nc1ccc(F)cc1)Nc1cc(S(=O)(=O)N2CCOCC2)ccc1N1CCCC1	none
COc1cc(OC)cc(C(=O)NNC(=O)c2ccccn2)c1	Mdm2 MdmX PPI 51.3 | Mdm2 MdmX conf 47.1 | Full FLuc ctr 51.4
COc1ccc2c(c1)C(=O)N1[C@H]3c4cc(Br)ccc4OC[C@@H]3[C@H](c3ccccc3)[C@]1(C)C(=O)N2	Mdm2 MdmX PPI 64.5 | Mdm2 MdmX conf 62.9 | Full FLuc ctr 37.4
CCOC(=O)c1c(NC(=O)CC)sc(C(=O)N2CCCCC2)c1C	none
CC(C)n1cnc2c(N(C)c3ccccc3)nc(N(CCN(C)C)Cc3ccccc3)nc21	Mdm2 MdmX PPI 58 | Mdm2 MdmX conf inactive
O=C(CCl)Nc1cccc(S(=O)(=O)NC2=NCCC2)c1	Mdm2 MdmX PPI 53.5 | Mdm2 MdmX conf 43.8 | Full FLuc ctr 68.2
Cc1cccc([C@@H]2[C@@H]3C(=O)N(Cc4ccccc4)C(=O)[C@@H]3[C@]3(Cc4ccccc4)C(=O)N(c4ccccc4)C(=O)N23)c1	none
O=S1(=O)CCN(CCc2ccccc2)CC1	none (no result: tim10-1 inh, Mdm2 MdmX PPI, tim23-1 inh, TIM10 inh)
CCCn1c(N)c(C(=O)CSc2nc3ccccc3s2)c(=O)[nH]c1=O	Mdm2 MdmX PPI 81.8 | Mdm2 MdmX conf 79.4 | Full FLuc ctr 48.8
CCOC(=O)N1CCC(=NNC(=O)c2cc3ccccc3cc2O)CC1	none
C=CCN(CC=C)CC(=O)Nn1c(C)ccc1C	none (no result: tim10-1 inh, Mdm2 MdmX PPI, tim23-1 inh, TIM10 inh)
CN(C)CCCN(C(=O)/C=C/c1cccs1)c1nc2ccc(F)cc2s1	Mdm2 MdmX PPI 58.6 | Mdm2 MdmX conf inactive | Full FLuc ctr 62.7
Cc1c(C)n(CCc2ccccc2)c2ncnc(NCCO)c12	none
O=S1(=O)CC(N2CCCCC2)CN1Cc1cn(Cc2cccc(Cl)c2)nn1 (centres undefined)	none (no result: tim10-1 inh, Mdm2 MdmX PPI, tim23-1 inh, TIM10 inh)
COc1c(C)cc(C(O)c2ncc(-c3ccc(Cl)cc3)[nH]2)cc1C (centres undefined)	none (no result: tim10-1 inh, Mdm2 MdmX PPI, tim23-1 inh, TIM10 inh)
N#Cc1cc2c(nc1SCC(O)CS(=O)(=O)Cc1ccc(Cl)cc1)CCCC2 (centres undefined)	none
O=C(c1cc(-c2ccccc2)nn1-c1ccccc1)N1CCN(S(=O)(=O)c2ccc(F)cc2)CC1	none
COc1ccc2c(C#CCCO)c(-c3ccc(S(C)(=O)=O)cc3)sc2c1	none
Cc1ccc(N2CN=c3s/c(=C\c4cccnc4)c(=O)n3C2)cc1	Mdm2 MdmX PPI 66 | Mdm2 MdmX conf inactive
CNc1cncc(-c2cc(OC)c(OC)c(OC)c2)n1	none (no result: tim10-1 inh, Mdm2 MdmX PPI, tim23-1 inh, TIM10 inh)
CCn1ncc(CN2CCC(n3nccc3NC(=O)c3ccccc3Cl)CC2)c1C	none (no result: tim10-1 inh, Mdm2 MdmX PPI, tim23-1 inh, TIM10 inh)
Cc1ccccc1-c1csc(C(O)c2ccccc2)n1 (centres undefined)	none (no result: tim10-1 inh, Mdm2 MdmX PPI, tim23-1 inh, TIM10 inh)
COc1cccc(N2CCN(C(=O)c3ccc(CS(=O)c4ccccc4C)o3)CC2)c1 (centres undefined)	Mdm2 MdmX PPI 50.9 | Mdm2 MdmX conf 50.5 | Full FLuc ctr 73.8
CCOc1ccc(NC(=O)COC(=O)c2ccc3c(c2)C(=O)N(CCc2ccccc2)C3=O)cc1	none
CC1=C(C(=O)Nc2ccccc2)C(c2ccco2)C(C#N)=C(SCC(=O)Nc2cccc(C)c2C)N1 (centres undefined)	Mdm2 MdmX PPI 69.2 | Mdm2 MdmX conf 42.4 | Full FLuc ctr 79.3
CC1(C(=O)Nc2ccc(Cl)c(Cl)c2)CCN1C(=O)CCC1CCCC1 (centres undefined)	none (no result: tim10-1 inh, Mdm2 MdmX PPI, tim23-1 inh, TIM10 inh)
N#CC1=C(N)Oc2cc(N)ccc2C1c1cccc(F)c1 (centres undefined)	Mdm2 MdmX PPI 54.2 | Mdm2 MdmX conf 43.9 | Full FLuc ctr 65.1
COc1ccc(CC(=O)O/N=C(\N)c2ccccn2)cc1	none
COCCN1CCN(c2cc(-c3ccccc3)nc3cc(-c4cccc(F)c4)nn23)CC1	Mdm2 MdmX PPI 51 | Mdm2 MdmX conf inactive
N/C(=N\OC(=O)Nc1ccccc1)c1ncc(C(F)(F)F)cc1Cl	Mdm2 MdmX PPI 51.0 | Mdm2 MdmX conf inactive
Cc1ccccc1OCCc1c(C)[nH]c(=S)[nH]c1=O	Mdm2 MdmX PPI 55 | Mdm2 MdmX conf 62 | Full FLuc ctr 56
CCN(CC)CCN(C(=O)/C=C/c1cccs1)c1nc2ccc(F)cc2s1	Mdm2 MdmX PPI 52.1 | Mdm2 MdmX conf inactive
O=c1c2cccnc2[nH]c(=S)n1CCC1=CCCCC1	Mdm2 MdmX PPI 63.0 | Mdm2 MdmX conf inactive
S=C(Nc1ccc(Cl)c(Cl)c1)NC1CCN(Cc2ccccc2)CC1	Mdm2 MdmX PPI 97.1 | Mdm2 MdmX conf 52.2 | Full FLuc ctr inactive
Nc1nc(SCC(=O)Nc2ccc(C(F)(F)F)cc2)[nH]c(=O)c1NC(=O)c1ccc(F)c(F)c1	none
CC(=O)Nc1nnc(SCC(=O)c2ccc3c(c2)Cc2ccccc2-3)s1	none
O=c1c2cc([N+](=O)[O-])ccc2sn1-c1ccccc1	none (no result: tim10-1 inh, Mdm2 MdmX PPI, tim23-1 inh, TIM10 inh)
COc1cc2c3c(cccc3c1)C(=O)N(CCN1CCCC1)C2=O	none (no result: tim10-1 inh, Mdm2 MdmX PPI, tim23-1 inh, TIM10 inh)
O=C(C[C@H]1C[C@H](C(=O)N2CCOCC2)[C@@]2(CCC3CCCC3)c3[nH]c4cc(-c5ccco5)ccc4c3CCN2C1=O)NCC12CC3CC(CC(C3)C1)C2	Mdm2 MdmX PPI 54.5 | Mdm2 MdmX conf inactive
COc1ccc(C)cc1Nc1nc(N)c2cc(OC)c(OC)cc2n1	Mdm2 MdmX PPI 50.8 | Mdm2 MdmX conf inactive
